High-throughput results as filed in PubChem BioAssay.
A selection: hits, their analogues and other compounds. The true share with any hit is near 5.9%.
HepG2 tox – qHTS for Inhibitors of TGF-b: Cytotox Counterscreen; HepG2 CAGA-GFP viability, ATP luminescence, 18 h; Potency, µM (titrated, usually from 46.1 µM), for the others: top-dose activity change, negative = cytotoxicity, actives largely listed as cytotoxic; actives 0.76% (n = 410,000); AID 588856, 2011
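HepG2 CAGA-GFP cells (1000/well, DMEM with 1% FBS) received compound, then TGF-beta at 500 pg/mL final, and were incubated 18 hours at 37 degrees C. Viability was read by CellTiter-Glo luminescence. Media-only wells were set as complete cell-killing and DMSO as no toxicity.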
KB-3-1 cytotox – qHTS assay for MDR1-selective chemotherapeutics: Primary screen using the parental adenocarcinoma cell KB-3-1; KB-3-1 viability, CellTiter-Glo ATP luminescence, 72 h; AID 1347075, 2019; Potency, µM (series often up to 46.1 µM), actives largely listed as cytotoxic; actives 1.4% (n = 400,000); note: % is set by controls: 0 for no effect and ±100 for the full control effect; nearly all actives have a fitted effect of over 60% in size
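Parental KB-3-1 viability, qHTS format: 72 h compound exposure, 37 °C; CellTiter-Glo; media-only wells and DMSO plates as controls; concentration-effect fits on corrected data.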
TGFb SMAD3 inh – qHTS for Inhibitors of TGF-b; HepG2 CAGA-GFP TGF-b/SMAD3 reporter, GFP fluorescence, 18 h; TGF-beta stimulated, 500 pg/mL final; actives 1.2% (n = 410,000); Potency, µM (series often up to 46.1 µM), for the others: top-dose activity, negative = inhibition, usual class: inhibitors; note: % is set by controls: 0 for no effect and ±100 for the full control effect; nearly all actives have a fitted effect of over 65% in size
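Using HEPG2 CAGA-GFP reporter cells at 1000 cells/well, we pinned test compounds, stimulated with recombinant TGF-beta (500 pg/mL final) and measured total well GFP after 18 h.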
KB-V1 MDR tox – qHTS assay for MDR1-selective chemotherapeutics: Primary screen using the drug-selected MDR subline cells KB-V1; KB-V1 MDR cells viability, CellTiter-Glo, 72 h; Potency, µM (top dose mostly 46.1 µM), usual class: cytotoxic; actives 3.4% (n = 400,000); AID 1347076, 2019; note: % is set by controls: 0 for no effect and ±100 for the full control effect; nearly all actives have a fitted effect of over 60% in size
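KB-V1 cells (P-gp-expressing MDR subline of KB-3-1) in phenol-red-free DMEM with 10% FBS were exposed to library compounds over a concentration series for 72 h at 37 degrees C. Viability read by CellTiter-Glo luminescence; concentration-effect curves fitted after normalization.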
S2 tox – Viability Counterscreen for Primary qHTS for Inhibitors of ATXN expression | actives 0.49% (n = 400,000) | Potency, µM (doses to about 56.7 µM), hits mostly cytotoxic | AID 651635, 2014 | S2 cells (HEK-293 line with an ATXN2-luciferase reporter) viability, CellTiter-Fluor protease fluorescence, 24 h; note: nearly all actives have a fitted effect of over 40% in size
ATXN2 expr inh – Primary qHTS for Inhibitors of ATXN expression; HEK-293 ATXN2-luciferase reporter, luminescence, 24 h; Potency, µM (doses to about 57 µM), for inactives: top-dose activity change, negative = inhibition, usual class: inhibitors; actives 0.72% (n = 360,000); AID 1745845, 2022; note: % is set by controls: 0 for no effect and ±100 for the full control effect; nearly all actives have a fitted effect of over 55% in size
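qHTS (up to 57 uM final) was run with 24 h compound exposure of reporter cells at 37 °C. Each well was multiplexed: SteadyGlo luminescence measured ATXN2-luciferase expression after a fluorogenic Gly-Phe-AFC viability readout (25 uM final).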
The depositor's hits bear a star; ! = a repeat was not active; [ ] = remark or other dose. Calls come from the whole dose curve; as a rule, active = well fitted curve in the direction sought with a large enough effect; inconclusive = small, poorly fitted or top-dose-only effect, or another doubt; inactive = no such curve, though single readings can be large; an effect the other way counts as inactive or inconclusive. Potency is the fitted concentration of half-maximal effect.

CCOC(=O)/C(=C/c1ccc(N2CCC(c3ccccc3)=N2)cc1)C(C)=O was read as HepG2 tox -32%, KB-3-1 cytotox inactive, TGFb SMAD3 inh 1%, KB-V1 MDR tox inactive and ATXN2 expr inh 1.9µM*.
CCOc1ccc2nc(N/C(N)=N/C(=S)Nc3ccc(OC)cc3)nc(C)c2c1 was read as HepG2 tox 9%, KB-3-1 cytotox inactive, TGFb SMAD3 inh -11%, KB-V1 MDR tox inactive, S2 tox inconclusive and ATXN2 expr inh inconclusive.
`CCOC(=O)[C@]12CCCC=C1N(Cc1ccco1)C(=O)[C@H](CC(=O)NCc1cccc(C(F)(F)F)c1)C2` gave KB-3-1 cytotox inactive, KB-V1 MDR tox inconclusive, S2 tox inconclusive and ATXN2 expr inh -10%.
Screening Cc1nnc2sc(-c3ccc(-c4ccc(Cl)c(C(F)(F)F)c4)o3)nn12 returned HepG2 tox -8%, KB-3-1 cytotox inactive, TGFb SMAD3 inh 6%, KB-V1 MDR tox 15µM*, S2 tox inactive and ATXN2 expr inh 4%.
Clc1ccc(-c2c[n+](Cc3ccc(Cl)cc3Cl)c3n2CCCCC3)cc1 was read as HepG2 tox -27%, KB-3-1 cytotox inconclusive, TGFb SMAD3 inh -23%, KB-V1 MDR tox inactive, S2 tox inconclusive and ATXN2 expr inh inconclusive.
`CC1CN(CCCCOc2ccc(Cl)c3ccccc23)CC(C)O1` (stereo not given) gave HepG2 tox -59%, KB-3-1 cytotox inactive, TGFb SMAD3 inh 16µM*, KB-V1 MDR tox inactive, S2 tox inactive and ATXN2 expr inh -33%.
CN(c1ccccc1)S(=O)(=O)c1cccc(C(=O)NC2CCCC2)c1 was read as HepG2 tox -2%, TGFb SMAD3 inh 8%, S2 tox inconclusive and ATXN2 expr inh -6%.
Screening Cn1nnnc1Sc1ncnc2scc(-c3ccc(F)cc3)c12 returned HepG2 tox 10µM*!, KB-3-1 cytotox 8.2µM*!, TGFb SMAD3 inh 11µM*, KB-V1 MDR tox inconclusive, S2 tox inconclusive and ATXN2 expr inh inconclusive.
COc1ccc(CNC(=O)C2CCN(S(=O)(=O)c3cn(C)cn3)CC2)cc1 was read as HepG2 tox 8% and TGFb SMAD3 inh 17%.
`COc1ccc(S(=O)(=O)Nc2cc3c4c(oc3c3ccccc23)CCCC4=O)cc1` gave HepG2 tox -8%, KB-3-1 cytotox 7.3µM*, TGFb SMAD3 inh inconclusive, KB-V1 MDR tox 5.2µM*, S2 tox inconclusive and ATXN2 expr inh -30%.
For O=C(CCC1CCCCC1)Nc1ccccc1-c1ccccc1 the results were HepG2 tox -3%, KB-3-1 cytotox inactive, TGFb SMAD3 inh -12%, KB-V1 MDR tox inconclusive, S2 tox inactive and ATXN2 expr inh 0%.
Screening CC(=O)c1ccccc1-c1ccc2c(c1)CC(CNC(=O)c1cc(C)on1)O2 (stereo not given) returned S2 tox inactive.
`O=C1CCN(S(=O)(=O)c2ccccc2)CCN1CCOCc1ccc(C(F)(F)F)cc1` gave HepG2 tox -19%, KB-3-1 cytotox inactive, TGFb SMAD3 inh inconclusive, KB-V1 MDR tox inconclusive, S2 tox inactive and ATXN2 expr inh -16%.
For COc1ccc(CN2CCN(C(=O)c3ccco3)CC2)cc1OC the results were HepG2 tox 1%, KB-3-1 cytotox inactive, TGFb SMAD3 inh 0%, KB-V1 MDR tox inactive, S2 tox inactive and ATXN2 expr inh 5%.
For Cc1cccc(C)c1Nc1c(-c2ccsc2)nc2ncccn12 the results were HepG2 tox 1%, KB-3-1 cytotox inactive, TGFb SMAD3 inh -5%, KB-V1 MDR tox 12µM*, S2 tox inactive and ATXN2 expr inh -3%.
For S=C1NC[C@H](c2ccccc2)N1CCCCC1CCCCC1 the results were HepG2 tox 11µM*, KB-3-1 cytotox inactive, TGFb SMAD3 inh 18µM*, KB-V1 MDR tox inactive, S2 tox inconclusive and ATXN2 expr inh inconclusive.
Cc1cc(C)c2c(N)c(C(=O)Nc3cccc(C)c3C)sc2n1 was read as HepG2 tox -2%, KB-3-1 cytotox inconclusive, TGFb SMAD3 inh 21%, KB-V1 MDR tox 6.5µM*, S2 tox inactive and ATXN2 expr inh 22%.
O=C(NC1(Cc2ccccc2)CCN(Cc2ccc(-c3ccccc3)cc2)C1=O)c1ccccc1 (stereo not given) was read as HepG2 tox -25%, KB-3-1 cytotox inconclusive, TGFb SMAD3 inh inconclusive, KB-V1 MDR tox inconclusive, S2 tox 32µM* and ATXN2 expr inh inconclusive.
Screening O=C(Nc1ccc(S(=O)(=O)NC2=NCCCCC2)cc1)c1ccc(C(F)(F)F)cc1 returned HepG2 tox -20%, KB-3-1 cytotox 21µM*, TGFb SMAD3 inh -31%, KB-V1 MDR tox 21µM* and S2 tox inconclusive.
Fc1ccc(/C=C\c2nccc3c2[nH]c2ccccc23)cc1 was read as HepG2 tox -50%, KB-3-1 cytotox inactive, TGFb SMAD3 inh inconclusive, KB-V1 MDR tox inactive, S2 tox inactive and ATXN2 expr inh 14%[11.3 µM].
CC1CN(c2nc3c(c(=O)n(Cc4ccc(Cl)c(Cl)c4)c(=O)n3C)n2C)CC(C)O1 (stereo not given) was read as HepG2 tox -7%, KB-3-1 cytotox inconclusive, TGFb SMAD3 inh -28%, KB-V1 MDR tox 5.2µM*, S2 tox inactive and ATXN2 expr inh -18%.
For CCc1ccc(NC(=O)c2ccc(F)c(S(=O)(=O)NCC3COc4ccccc4O3)c2)cc1 (stereo not given) the results were HepG2 tox -45%, KB-3-1 cytotox inconclusive, TGFb SMAD3 inh 11µM*, KB-V1 MDR tox 3.3µM*, S2 tox inconclusive and ATXN2 expr inh inconclusive.
For COC(=O)/C=C1\OCc2cc(OCc3ccccc3)ccc21 the results were KB-3-1 cytotox inactive and KB-V1 MDR tox inactive.
Screening Cc1cccc(NC(=O)c2c(NC(=O)C(F)(F)F)sc3c2CCCCC3)c1 returned HepG2 tox -111% and TGFb SMAD3 inh 1.6µM*.
